Screening results (PubChem BioAssay)
An excerpt weighted towards active compounds, which were near 6.6% of everything screened.
KB-V1 MDR tox: KB-V1 MDR subline cytotoxicity; KB-V1 MDR cells viability, CellTiter-Glo, 72 h; Potency, µM (series often up to 46.1 µM), usual class: cytotoxic; actives 3.4% (n = 400,000); AID 1347076; note: nearly all actives have a fitted effect of over 60% in size
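KB-V1, DMEM (no phenol red) + 10% FBS; cpd pin-transferred, titration series; 72 h, 37 degrees C; CellTiter-Glo, luminescence. Data normalized, curve-fit.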
RGS4 inhibitor: human RGS4 inhibition. P49798. Transcreener GDP fluorescence polarization, RGS4-accelerated GTP hydrolysis. Potency, µM (doses to about 114 µM), usual class: inhibitors. actives 0.039% (n = 390,000); note: nearly all actives have a fitted effect of over 75% in size
Target sequence (P49798 whole entry, looked up): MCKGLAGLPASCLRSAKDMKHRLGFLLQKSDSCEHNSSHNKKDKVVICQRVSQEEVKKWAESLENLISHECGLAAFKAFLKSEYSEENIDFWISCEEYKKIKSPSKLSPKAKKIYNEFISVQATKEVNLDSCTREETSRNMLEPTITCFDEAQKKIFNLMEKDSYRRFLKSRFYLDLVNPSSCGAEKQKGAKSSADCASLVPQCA
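MLSMR compounds (23 nl, pin-transferred) preincubated 10 min at room temperature with a 500nM (2x) first reagent, then RGS4 at 900nM (2x) plus Transcreener GDP mix added; fluorescence polarization (620/688 nm) read before and after 90 min at 30 °C.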
PTAP TSG101 blk: blocks PTAP/TSG101 interaction to inhibit HIV-1 budding; Q99816; Fluorescence polarization, FITC-PTAP peptide / Tsg101 binding; Potency, µM (doses to about 115 µM), hits mostly inhibitors; 340,000 tested, under 10 active; AID 493005; active = well fitted inhibition curve with a large enough effect in the main read-out, with a control signal flat, not every such curve was filed as active; inconclusive = small, poorly fitted or top-dose-only effect, or effect the other way, or a change in a side signal; inactive = no such curve, though single readings can be large or run the other way
Target sequence (Q99816 whole entry, looked up): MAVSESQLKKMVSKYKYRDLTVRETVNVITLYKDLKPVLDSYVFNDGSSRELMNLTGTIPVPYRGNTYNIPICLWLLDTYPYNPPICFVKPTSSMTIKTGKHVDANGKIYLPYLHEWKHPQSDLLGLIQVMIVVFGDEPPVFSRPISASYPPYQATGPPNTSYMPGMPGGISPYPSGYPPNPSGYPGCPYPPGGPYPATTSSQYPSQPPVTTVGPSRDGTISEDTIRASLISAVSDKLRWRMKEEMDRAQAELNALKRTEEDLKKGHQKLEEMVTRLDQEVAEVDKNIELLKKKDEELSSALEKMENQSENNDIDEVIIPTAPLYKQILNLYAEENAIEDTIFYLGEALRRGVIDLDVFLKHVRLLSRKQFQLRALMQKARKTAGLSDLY
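Tsg101 binding domain (10 uM final) was mixed with compound and a FITC-labeled PTAP peptide (50 nM final) in HEPES pH 7.5 buffer with NaCl, Tween 20, EDTA and TCEP; fluorescence polarization was read after 20 min at r.t.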
KB-3-1 tox: KB-3-1 parental cell cytotoxicity | KB-3-1 viability, CellTiter-Glo ATP luminescence, 72 h | Potency, µM (doses to about 46.1 µM), hits mostly cytotoxic | actives 1.4% (n = 400,000); note: nearly all actives have a fitted effect of over 60% in size
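Viability of parental KB-3-1 cells, measured by CellTiter-Glo luminescence, followed a 72 h incubation at 37 °C with pinned compounds in phenol-red-free DMEM containing 10% FBS.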
MCF10A rereplic: induces DNA re-replication in MCF 10a normal breast cells; MCF 10A DNA re-replication, Hoechst nuclear intensity, 48 h; Potency, µM (doses to about 46.1 µM), usual class: activators; actives 2.9% (n = 350,000); AID 624296; note: nearly all actives have a fitted effect of over 50% in size
SW480 rereplic: inducers of DNA re-replication in SW480 colon cancer cells. SW480 DNA re-replication, Hoechst DNA content imaging, 48 h. Potency, µM (doses to about 46.1 µM), hits mostly activators. actives 1.8% (n = 340,000). AID 624297; note: nearly all actives have a fitted effect of over 55% in size
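Compounds, transferred as 23 nL by pin tool, were incubated with cells for 48 hr; DNA content per nucleus was then quantified by Hoechst staining and fluorescence plate imaging.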
Large screens that a line does not name were inactive; ! = a repeat was not active. Unless noted, calls come from the whole dose curve; as a rule, active = well fitted curve in the direction sought with a large enough effect; inconclusive = small, poorly fitted or top-dose-only effect, or another doubt; inactive = no such curve, though single readings can be large; an effect the other way counts as inactive or inconclusive.

COc1cc(Cl)c(NC2=CC(=O)C(=O)c3ccccc32)c(OC)c1	KB-V1 MDR tox 8.2µM, KB-3-1 tox 9.2µM, MCF10A rereplic 3.3µM, SW480 rereplic 8.2µM
N=c1c(S(=O)(=O)c2ccc(Cl)cc2)cc2c(=O)n3ccccc3nc2n1Cc1ccco1	KB-3-1 tox inconclusive, MCF10A rereplic inconclusive, SW480 rereplic 5.17µM
FC(F)(F)c1cc(-c2ccccc2)nc(NC2CCCC2)n1	MCF10A rereplic 7.3µM
O=C(Nc1ccc2ccccc2c1)Nc1nnc(-c2ccc(Cl)cc2Cl)s1	none (no result: RGS4 inhibitor, PTAP TSG101 blk, MCF10A rereplic, SW480 rereplic)
O=C(Nc1ccccc1)c1nnsc1S(=O)c1ccc(Cl)cc1 (centres undefined)	RGS4 inhibitor inconclusive, KB-3-1 tox inconclusive, MCF10A rereplic inconclusive, SW480 rereplic 23µM
O=[N+]([O-])c1ccc2c(c1)C=C/C2=C\c1ccc(C=S)cc1	KB-V1 MDR tox inconclusive (no result: RGS4 inhibitor, PTAP TSG101 blk, MCF10A rereplic, SW480 rereplic)
CCN1CCN(C(c2ccc(F)cc2)c2sc3nc(-c4ccco4)nn3c2O)CC1 (centres undefined)	none (no result: PTAP TSG101 blk, MCF10A rereplic, SW480 rereplic)
CCn1c(C)nnc1SCC(=O)Nc1ccc(N2CCOCC2)cc1	none (no result: PTAP TSG101 blk)
CCCCn1c2ccc(F)cc2c2nnc(NN)nc21	MCF10A rereplic 0.651µM, SW480 rereplic inconclusive
COc1ccc(CCNc2c3ccccc3nc3ccccc23)cc1OC	KB-V1 MDR tox inconclusive, KB-3-1 tox inconclusive, MCF10A rereplic 6.5µM, SW480 rereplic 0.92µM
CC(C)c1ccc(C(=O)C[N+]2(C)CCOCC2)cc1	none (no result: RGS4 inhibitor, PTAP TSG101 blk, MCF10A rereplic, SW480 rereplic)
CCOc1ccccc1NC(=O)C(=O)CC(=O)c1ccc(OC)cc1	KB-V1 MDR tox 16µM
Cc1c(Cl)c([N+](=O)[O-])nn1CCCC(=O)Nc1c(Cl)cccc1Cl	KB-V1 MDR tox 7.31µM
O=[N+]([O-])c1ccc(N2CCN(S(=O)(=O)c3ccccc3)CC2)c2cccnc12	KB-V1 MDR tox 8.2µM
Cc1ccc(C(=O)Nc2ccc3oc(-c4ccc(C(C)(C)C)cc4)nc3c2)cc1	none (no result: PTAP TSG101 blk, MCF10A rereplic, SW480 rereplic)
CCOC(=O)c1cc(C)n(CC2CCC(C(=O)Nc3ccc(Cl)cc3)CC2)c1C (centres undefined)	none (no result: KB-V1 MDR tox, PTAP TSG101 blk, KB-3-1 tox, MCF10A rereplic, SW480 rereplic)
CC(C)Cn1nc(C(=O)NCc2ccccc2CN2CCCC2)c2ccccc2c1=O	KB-V1 MDR tox 5.8µM
Cc1cc(NC(=O)COC(=O)C(Nc2ccc(C(F)(F)F)cc2Cl)C(C)C)no1 (centres undefined)	PTAP TSG101 blk inconclusive, MCF10A rereplic 21µM
COc1cccc(NC(=O)CN(C)C(=O)COc2ccc3ccccc3c2)c1	KB-V1 MDR tox 15µM
Cc1ccc(NC(=O)c2c(C)oc3ccc(O)c(CN4CCN(Cc5ccccc5)CC4)c23)cc1	none (no result: PTAP TSG101 blk, MCF10A rereplic, SW480 rereplic)
COc1cccc(CNC(=O)CCc2c(C)c3cc4c(C)coc4c(C)c3oc2=O)c1	none (no result: KB-V1 MDR tox, PTAP TSG101 blk, KB-3-1 tox, MCF10A rereplic, SW480 rereplic)
COc1cc(NC(=O)c2nnn(CC(=O)Nc3cc(C)ccc3C)c2N)cc(OC)c1	none (no result: KB-V1 MDR tox, PTAP TSG101 blk, KB-3-1 tox, MCF10A rereplic, SW480 rereplic)
O=C(CCCCCn1c(=O)c2sccc2n(CC(=O)Nc2cc(C(F)(F)F)ccc2Cl)c1=O)NCc1ccccc1Cl	none (no result: KB-V1 MDR tox, PTAP TSG101 blk, KB-3-1 tox, MCF10A rereplic, SW480 rereplic)
Cc1cc2c(cc1S(=O)(=O)Nc1cccc(Cl)c1C)OCCN2C	none (no result: KB-V1 MDR tox, PTAP TSG101 blk, KB-3-1 tox, MCF10A rereplic, SW480 rereplic)
O=C(N/N=C/C=C/c1ccccc1[N+](=O)[O-])c1cccs1	KB-V1 MDR tox inconclusive, MCF10A rereplic inconclusive
CCOC(=O)C1=C(CSc2nc3c(cc2C#N)CN(C)CC3)OC(N)=C(C#N)C1c1ccc(Cl)cc1 (centres undefined)	RGS4 inhibitor inconclusive, MCF10A rereplic 26µM, SW480 rereplic inconclusive
CCn1cnc2cc(NCc3ccncc3)ccc21	MCF10A rereplic 15µM
CCC(C)NC(=O)CCc1nnc2ccc(N3CCC(C)CC3)nn12 (centres undefined)	none
O=C(O)CSC1=NS(=O)(=O)c2ccccc21	none (no result: PTAP TSG101 blk, MCF10A rereplic, SW480 rereplic)
CCN(CC)C(=O)c1sc2c(c1C)c(=O)n(CCc1ccccc1)c(=O)n2Cc1ccc(F)cc1Cl	KB-V1 MDR tox inconclusive (no result: PTAP TSG101 blk, MCF10A rereplic, SW480 rereplic)
Cc1cc(NC(=O)C(C)SCC(=O)N(Cc2ccccc2)c2ccccc2)no1 (centres undefined)	KB-V1 MDR tox 6.5µM, KB-3-1 tox inconclusive, MCF10A rereplic inconclusive
Cc1cccc(NC(=S)N/N=C/c2cccn2Cc2ccc(F)cc2)c1	KB-V1 MDR tox inconclusive, MCF10A rereplic 8.2µM
CCOC(=O)c1sc(NC(=O)c2cc(-c3ccccc3)nc3ccccc23)c(C#N)c1C	KB-V1 MDR tox inconclusive, KB-3-1 tox 14.6µM, MCF10A rereplic 2.59µM
COc1ccc(N2CC(C(=O)N3CCOCC3)CC2=O)cc1 (centres undefined)	none
Cc1cc(=O)[nH]c(SCCOc2ccc3c(c2)CCC3)n1	MCF10A rereplic inconclusive, SW480 rereplic 1.8µM
COC(=O)/C=c1\sc2ncnn2c1=O	RGS4 inhibitor inconclusive, MCF10A rereplic 11µM
Cc1nn2c(C)c(C(=O)NCC(C)c3ccccc3)cnc2c1-c1ccccc1 (centres undefined)	none (no result: PTAP TSG101 blk, MCF10A rereplic, SW480 rereplic)
Cc1ccc(CSc2nnc(SCC(=O)N/N=C/c3c[nH]c4ccccc34)s2)cc1	RGS4 inhibitor inconclusive, KB-3-1 tox inconclusive, MCF10A rereplic 13µM, SW480 rereplic inconclusive
Cc1ccc(-c2c(C)n3c4c(=O)n(C)c(=O)n(C)c4nc3n2CCCO)cc1	KB-V1 MDR tox 6.51µM, KB-3-1 tox inconclusive (no result: PTAP TSG101 blk, MCF10A rereplic, SW480 rereplic)
O=C(Nc1ccc2c(c1)OCCO2)Nc1nnc(-c2ccncc2)s1	none (no result: RGS4 inhibitor, PTAP TSG101 blk, MCF10A rereplic, SW480 rereplic)
CC1C(c2ccccc2)N(C)C(c2ccccc2)C(C)C1(O)C#Cc1ccccc1 (centres undefined)	KB-V1 MDR tox inconclusive, KB-3-1 tox inconclusive, MCF10A rereplic 23.1µM
CCc1ccc(C(=O)c2cn(CC(=O)Nc3ccc4c(c3)OCCO4)c3ccc(C)cc3c2=O)cc1	KB-V1 MDR tox inconclusive (no result: PTAP TSG101 blk, MCF10A rereplic, SW480 rereplic)
CC(C)C(C(=O)OCC(=O)c1cccc([N+](=O)[O-])c1)N1C(=O)[C@@H]2[C@H]3CC[C@H](C3)[C@@H]2C1=O (some centres undefined)	KB-V1 MDR tox 20.6µM
